# Rows were chosen to be rich in hits. Some 11% of all compounds tested hit in one or more screens of this group.
# HTT ATP protect = Huntington cell model cytoprotection by ATP luminescence. PC12 HTT-Q103 induced, cytoprotection, ATP luminescence, 40 h. Potency, µM (titrated, usually from 56.4 µM), for the others: cytoprotection (ATP increase), usual class: activators. 230,000 tested, 0.14% active. AID 1471; also: potency is read from the fitted curve at half-maximal effect; % of control where 0% means no effect; nearly all actives have a fitted effect of over 45% in size
#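 PC12 cells stably carrying ecdysone-inducible Htt exon 1 (Q103)–GFP were induced with 100 nM tebufenozide (final) alongside library compounds in a dose series. Cytoprotection was scored as retained ATP by ATPlite luminescence.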
# HPGD inh = inhibitors of human 15-hydroxyprostaglandin dehydrogenase (HPGD) | P15428 | purified HPGD, NADH fluorescence kinetic, PGE2 substrate | Potency, µM, without a hit: at the top dose activity change, negative = inhibition, usual class: inhibitors | 150,000 tested, 4.3% active | AID 894; active = well fitted inhibition curve with a large enough effect, not every such curve was filed as active; inconclusive = small, poorly fitted or top-dose-only effect, or another doubt; inactive = no such curve, though single readings can be large or run the other way; also: potency is read from the fitted curve at half-maximal effect; % is scaled to controls: 0 for no effect and ±100 for the full control effect
# Target sequence (P15428 whole entry, looked up): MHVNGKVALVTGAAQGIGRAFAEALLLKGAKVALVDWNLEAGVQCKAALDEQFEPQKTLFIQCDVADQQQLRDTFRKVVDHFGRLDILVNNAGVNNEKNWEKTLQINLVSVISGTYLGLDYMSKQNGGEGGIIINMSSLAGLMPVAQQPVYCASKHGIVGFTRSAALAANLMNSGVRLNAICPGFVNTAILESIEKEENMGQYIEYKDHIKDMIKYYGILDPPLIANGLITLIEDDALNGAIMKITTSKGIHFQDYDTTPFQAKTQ
#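 20 nM HPGD preincubated 15 min at room temperature with compound in 50 mM Tris-HCl pH 8, 0.01% Tween 20. Started with 1 mM NAD+ and 30 uM prostaglandin E2; NADH fluorescence (360/450 nm) read 5 times over 30-s intervals, last minus first.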
# PNC assembly inh = perinucleolar compartment assembly inhibition. PC3M PTB-GFP, PNC prevalence imaging, 16 h; hits give low values. activity change (PNC), negative = inhibition, % at 10 µM. 140,000 tested, 3.1% active;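 active = readout at or below -70, meaning at least 70% loss of cells showing the perinucleolar compartment, a nuclear body marking cancer cells; inconclusive = readout between -30 and a set limit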;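 also: plate controls were DMSO wells for no effect and camptothecin positive control wells for full effect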
#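 PC3M cells stably expressing PTB-GFP, 750–1000 cells/well, treated 16 h at 37 °C with compound (23 nl of library stock), in duplicate. After paraformaldehyde fixation and Hoechst stain, imaged at 20x; PNC prevalence scored by image analysis.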
# ALDH1A1 block = blocks purified human ALDH1A1 activity; Potency, µM (series often up to 75.3 µM), without a hit: at the top dose activity, negative = inhibition, hits mostly inhibitors; 220,000 tested, 7.3% active; Purified ALDH1A1, NADH fluorescence, propionaldehyde substrate; active = well fitted inhibition curve with a large enough effect, not every such curve was filed as active; inconclusive = small, poorly fitted or top-dose-only effect, or another doubt; inactive = no such curve, though single readings can be large or run the other way;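 also: potency is read from the fitted curve at half-maximal effect; plate controls were no enzyme wells and a reference inhibitor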
# Target sequence (P00352 whole entry, looked up): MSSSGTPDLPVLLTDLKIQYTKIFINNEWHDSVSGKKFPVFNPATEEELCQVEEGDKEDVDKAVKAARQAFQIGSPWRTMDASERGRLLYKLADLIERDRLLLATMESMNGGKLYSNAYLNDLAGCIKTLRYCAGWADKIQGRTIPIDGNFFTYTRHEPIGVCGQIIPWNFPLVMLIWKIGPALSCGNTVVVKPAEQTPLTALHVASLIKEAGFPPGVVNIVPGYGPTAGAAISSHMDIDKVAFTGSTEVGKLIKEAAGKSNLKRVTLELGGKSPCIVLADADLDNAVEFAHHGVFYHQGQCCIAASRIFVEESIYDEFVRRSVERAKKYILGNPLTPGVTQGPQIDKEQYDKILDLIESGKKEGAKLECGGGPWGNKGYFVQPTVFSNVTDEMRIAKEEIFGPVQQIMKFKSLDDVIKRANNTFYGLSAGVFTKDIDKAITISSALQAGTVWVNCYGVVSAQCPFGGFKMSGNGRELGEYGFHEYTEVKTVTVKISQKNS
# HTT aggregate = reduces HttQ103-GFP aggregates in PC12 cells; PC12 HttQ103-GFP aggregates, Acumen cytometry, 40 h; Potency, µM (doses to about 46.1 µM), inactives show at the highest dose activity change, negative = inhibition, usual class: inhibitors; 220,000 tested, 1.1% active; AID 1688; also: potency is read from the fitted curve at half-maximal effect; % is scaled to controls: 0 for no effect and ±100 for the full control effect; nearly all actives have a fitted effect of over 60% in size
#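 Compounds (qHTS titration) were added to PC12 cells expressing an ecdysone-driven HTT exon 1 Q103–GFP fusion after induction with 100 nM tebufenozide. Aggregate formation was measured as GFP objects in cell lysates.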
# GoLoco inh red = blocks human Gai1 binding to RGS12 GoLoco peptide, red readout | P63096 | Gai1:RGS12 GoLoco peptide FP, rhodamine, 10 min | Potency, µM (doses to about 61.6 µM), for inactives: at the top dose activity, negative = inhibition, actives largely listed as inhibitors | 230,000 tested, 0.44% active | AID 880; active = well fitted inhibition curve with a large enough effect, not every such curve was filed as active; inactive = no such curve, though single readings can be large or run the other way; also: potency is read from the fitted curve at half-maximal effect; % is scaled to controls: 0 for no effect and ±100 for the full control effect; nearly all actives have a fitted effect of over 30% in size
# * hit, by the source's call; ? = inconclusive; nt = no result given; [ ] = another dose, or the depositor's remark. Unless noted, calls follow the shape of the dose curve; as a rule, active = well fitted curve in the direction sought with a large enough effect; inconclusive = small, poorly fitted or top-dose-only effect, or another doubt; inactive = no such curve, though single readings can be large; an effect the other way counts as inactive or inconclusive.
SMILES,HTT ATP protect,HPGD inh,PNC assembly inh,ALDH1A1 block,HTT aggregate,GoLoco inh red
COc1ccc(CNC(=O)Cn2ncn3cccc3c2=O)cc1,nt,nt,nt,4.1%,4.7%,-27.2%
CC(=O)C1=C(C)NC(SCC(=O)c2cc(Cl)ccc2Cl)=C(C#N)C1c1ccco1 (configuration not stated),-3.5%,28.2µM*,-19.7,25.1µM*,?,50.0%
COc1ccc(C=C2c3ccccc3C(=O)c3ccccc32)c(OC)c1,-79.9%[10 µM],nt,nt,nt,-26.8%[9.22 µM],-2.1%
COc1ccc(C2C(C(=O)OCC(=O)N3CCCCC3)CCC(=O)N2c2ccc(OC)cc2)cc1 (configuration not stated),-25.9%[10 µM],-4.3%,-4.9,?,5.8%,-19.9%
CCOC(=O)N1CCN(c2ncnc3c2[nH]c2ccc(OC)cc23)CC1,-13.6%,?,2.5,?,11.8%,0.0%
CC(C)N(Cc1nnc(-c2ccccc2Cl)o1)C(=O)c1cccc(C#N)c1,-14.5%,-1.4%,20.2,6.31µM*,13.5%,-7.1%
Nc1nc(SCC(=O)c2cc3ccccc3o2)n[nH]1,?,nt,nt,4.2%,29.9%[9.22 µM],0.7%
O=C(c1cc(-c2ccccc2)on1)N1CCCC1,0.3%[0.074 µM],?,32.1,-1.0%,-19.1%,4.2%
O=C(CSc1nncc2ccccc12)N1CCCCC1,-3.5%,nt,nt,10µM*,-9.6%,-5.2%
CCC/C=C(\CCC)C(NC(=O)c1ccccc1)c1ccccc1 (configuration not stated),3.8%,-10.7%,nt,?,nt,3.0%
CCCCSc1nc2c(c(=O)[nH]c(=O)n2C)n1CCc1ccccc1,-8.6%,-21.2%,-29.6,2.51µM*,-14.7%,10.1%
COc1ccccc1Oc1ccc2c(c1)C(=O)N(CC1CCCO1)C2=O (configuration not stated),2.3%[10 µM],nt,nt,?,-5.0%[9.22 µM],3.6%
O=C(CCN1C(=O)c2ccccc2S1(=O)=O)Nc1ccccc1,0.8%[10 µM],nt,nt,-7.9%,-3.8%,7.6%
COc1ccc(/C=N/N=C2\SC(CC(=O)O)C(=O)N2c2ccccc2)c(OC)c1 (configuration not stated),nt,-17.5%,24.6,20µM*,-3.2%,-9.8%
Cn1c(=O)c(C(=O)CCl)c(N)n(CC2CC2)c1=O,nt,-0.2%,33.0,20µM*,-17.6%,4.6%
Clc1ccc(C[n+]2cc(-c3ccccc3)n3c2CCCCC3)c(Cl)c1,-48.1%[10 µM],nt,nt,4.3%,11.2µM*,-1.3%
CSc1ccc(S(=O)(=O)N2CCN(Cc3ccc4c(c3)OCO4)CC2)cc1,-17.2%[10 µM],-3.3%,7.6,14.1µM*,2.2%,2.4%
c1nc2n(n1)C1=C(CCCC1)C1(CCCCC1)N2,-17.2%[10 µM],nt,nt,-10.3%,-16.5%,13.8%
CCNC(=O)c1c(C)nc2ccccn12,-3.2%,-15.8%,4.6,2.6%,-17.8%,3.1%
Cc1cc(=O)[nH]c(=S)n1-c1ccccc1,8.3%[10 µM],-0.8%,-122.4*,?,-10.7%,8.0%
CCOCC(=O)N1CCCC(C(=O)OCC)C1 (configuration not stated),9.2%[0.074 µM],-1.9%,?,3.55µM*,-12.8%,-8.7%
O=C(Nc1cccc(S(=O)(=O)N2CCCCC2)c1)Nc1ccc(Cl)cc1Cl,3.8%[10 µM],-5.2%,15.2,-6.8%,14.1µM*,4.9%
C[C@H](CN1c2ccccc2Sc2cccnc21)N(C)C,-10.8%,nt,nt,nt,-16.0%,nt
CC12C=C(/C=C/C=C/c3ccco3)C(C)(C1)C(/C=C/c1ccco1)CC2=O (configuration not stated),4.4%[10 µM],nt,nt,-13.5%[13.5 µM],nt,nt
O=C(Nc1ccc(N2CCN(C(=O)c3cccs3)CC2)c(Cl)c1)c1ccco1,-0.6%[10 µM],-5.2%,?,28.2µM*,-26.0%,1.2%
SMILES,HTT ATP protect,HPGD inh,PNC assembly inh,ALDH1A1 block,HTT aggregate,GoLoco inh red
N#CCc1nn(-c2ccc(F)cc2)c(N)c1C#N,8.1%[10 µM],nt,nt,1.3%,17.8%,6.0%
N[C@@H](C(=O)O)c1ccc(O)c(C(=O)O)c1,-19.0%,?,nt,?,nt,-7.9%
N/C(=N\c1nc(CSc2ccccn2)cc(=O)[nH]1)Nc1ccc(Cl)cc1Cl,3.3%[10 µM],nt,nt,nt,-9.3%[9.22 µM],5.9%
Cn1c(=N)c(S(=O)(=O)c2ccc(F)cc2)cc2c(=O)n3ccccc3nc21,-23.1%[0.074 µM],?,-11.9,?,7.5%,-0.4%
COc1ccc(C(=O)OCC(=O)c2cc(OC)ccc2OC)c(OC)c1,-10.9%[10 µM],-11.9%,6.8,-10.0%,17.0%,-7.8%
C[C@]1(c2ccccc2)OC(C(=O)O)=CC1=O,-2.3%,-9.6%,nt,-7.7%,-18.0%,-3.6%
CCNc1ccc(Br)cc(C(=O)/C=C/c2ccc(Cl)cc2)c1=O,nt,?,39.6,25.1µM*,25.7%,32.5%
Cn1c(=N)c(S(=O)(=O)c2ccccc2)cc2c(=O)n3ccccc3nc21,-17.3%,?,-8.3,?,3.16µM*,8.3%
CSCCC1NC(=O)N(CC(=O)Nc2ccc(-c3ccccc3)cc2)C1=O (configuration not stated),2.5%[10 µM],nt,nt,-9.4%,-5.6%[9.22 µM],6.7%
COc1ccc(C(=O)NN2C(=O)C3C4C=CC(O4)C3C2=O)cc1 (configuration not stated),-13.0%,4.3%,-0.2,7.94µM*,-6.5%,-18.9%
O=C(O)CC1(O)C(=O)N(Cc2ccccc2)c2ccccc21 (configuration not stated),-11.3%[10 µM],nt,nt,20µM*,-17.7%[9.22 µM],2.3%
Cc1cc(Cl)ccc1OCCCC(=O)N1CCCc2ccccc21,-12.4%,-18.3%,-93.7*,-2.5%,-31.6%,5.1%
O=C(Nc1ccccc1)C(=O)Nc1ccccn1,-49.6%,-1.3%,41.6,-3.7%,-6.6%,-9.5%
CCOC(=O)c1nc(C)sc1-c1ccnn1S(=O)(=O)c1ccc(C)cc1,8.9%[10 µM],nt,nt,3.16µM*,0.9%[9.22 µM],1.0%
O=C(CCNc1cccc(C(F)(F)F)c1)c1ccco1,0.5%[10 µM],-8.6%,15.7,2.51µM*,17.7%,5.6%
CCN(CC)CCCC(C)NC(=O)c1ccc(-n2c(=O)c(=O)[nH]c3ccccc32)cc1 (configuration not stated),nt,-9.2%,nt,-4.3%,nt,nt
COc1cc(/C=C(\NC(C)=O)C(=O)NC(C)(C)C)ccc1OC(C)=O,1.7%[10 µM],-16.0%,83.6,9.2%,-10.7%,-0.1%
CC(=O)[O][Al][O]C(C)=O,-14.2%,nt,nt,nt,-2.1%,7.9%
CCn1c(SCC(=O)Nc2ccccc2C)nc2nc3c(cc2c1=O)COC(C)(C)C3,-6.5%[10 µM],nt,nt,14.1µM*,-18.2%[9.22 µM],7.8%
COc1ccc(-c2coc3c(O)c(OC)ccc3c2=O)cc1,nt,-17.3%,nt,?,nt,-4.4%

# Assay outcomes from PubChem.
